# The supplement of paper PMC10849652
# Of roughly 8,800 targets only a part is listed; those with a hit were picked by preference. About 0.5% of all pairs of compound and target were hits.
# Key:
# Test in all cases: log2 fold change, soluble protein after heating vs DMSO (PISA); higher = thermal stabilisation; K562 lysate, 10 uM; active = over 0.2 and 3.5 SD of the protein, either way, in both replicates (recomputed)
# [1] = compound: CS(=O)(=O)CCNCc1ccc(-c2ccc3ncnc(Nc4ccc(OCc5cccc(F)c5)c(Cl)c4)c3c2)o1 [lapatinib]
# In short: (§1)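 Values give the log-two fold change in thermal stability against solvent controls, from duplicates. Crude K562 extract at 1 mg/mL protein, made by dounce homogenisation in PBS pH 7.4 with 1 mM MgCl2, was treated with 10 μM compound for 30 min. After 3 min heating across 48°C-58°C, aliquots were pooled, adjusted to 0.5% NP-40 at 4°C and centrifuged at 21,000xg for 90 min. The supernatant was measured by TMTpro 16plex LC-MS/MS with channel sums equalised.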
# [2] = compound: C[C@@H](Oc1cc(-c2cnn(C3CCNCC3)c2)cnc1N)c1c(Cl)ccc(F)c1Cl [crizotinib]
# In short: as §1
# [3] = compound: C[C@H](C1=CC=C(C=C1)C(=O)NC2=C3C=CNC3=NC=C2)N
# In short: as §1
# [4] = compound: C[C@H](Nc1ncnc2nc[nH]c12)c1cc2cccc(Cl)c2c(=O)n1-c1ccccc1 [duvelisib]
# In short: as §1
# [5] = compound: Cc1cc(Nc2cc(CN3CCOCC3)c3nc(C)c(Cc4ccc(Cl)cc4F)n3n2)n[nH]1 [gandotinib]
# In short: as §1
# [6] = compound: Cc1ccc(-n2nc(C(C)(C)C)cc2NC(=O)Nc2ccc(OCCN3CCOCC3)c3ccccc23)cc1 [doramapimod]
# In short: as §1
# [7] = compound: Cc1cccc(CC(=O)N2CCc3c2ccc(-c2cn(C)c4ncnc(N)c24)c3F)n1
# In short: as §1
# [8] = compound: Cc1cc(Nc2cc(N3CCN(C)CC3)nc(Sc3ccc(NC(=O)C4CC4)cc3)n2)n[nH]1 [tozasertib]
# In short: as §1
# [9] = compound: Cc1ccc(NC(=O)c2ccc(CN3CC[C@H](N(C)C)C3)c(C(F)(F)F)c2)cc1Nc1nccc(-c2cncnc2)n1 [bafetinib]
# In short: as §1
# [10] = compound: CS(=O)(=O)N1CCN(Cc2cc3nc(-c4cccc5[nH]ncc45)nc(N4CCOCC4)c3s2)CC1 [pictilisib]
# In short: as §1
# Sequence of UniProt P53355 (P53355 whole entry, looked up): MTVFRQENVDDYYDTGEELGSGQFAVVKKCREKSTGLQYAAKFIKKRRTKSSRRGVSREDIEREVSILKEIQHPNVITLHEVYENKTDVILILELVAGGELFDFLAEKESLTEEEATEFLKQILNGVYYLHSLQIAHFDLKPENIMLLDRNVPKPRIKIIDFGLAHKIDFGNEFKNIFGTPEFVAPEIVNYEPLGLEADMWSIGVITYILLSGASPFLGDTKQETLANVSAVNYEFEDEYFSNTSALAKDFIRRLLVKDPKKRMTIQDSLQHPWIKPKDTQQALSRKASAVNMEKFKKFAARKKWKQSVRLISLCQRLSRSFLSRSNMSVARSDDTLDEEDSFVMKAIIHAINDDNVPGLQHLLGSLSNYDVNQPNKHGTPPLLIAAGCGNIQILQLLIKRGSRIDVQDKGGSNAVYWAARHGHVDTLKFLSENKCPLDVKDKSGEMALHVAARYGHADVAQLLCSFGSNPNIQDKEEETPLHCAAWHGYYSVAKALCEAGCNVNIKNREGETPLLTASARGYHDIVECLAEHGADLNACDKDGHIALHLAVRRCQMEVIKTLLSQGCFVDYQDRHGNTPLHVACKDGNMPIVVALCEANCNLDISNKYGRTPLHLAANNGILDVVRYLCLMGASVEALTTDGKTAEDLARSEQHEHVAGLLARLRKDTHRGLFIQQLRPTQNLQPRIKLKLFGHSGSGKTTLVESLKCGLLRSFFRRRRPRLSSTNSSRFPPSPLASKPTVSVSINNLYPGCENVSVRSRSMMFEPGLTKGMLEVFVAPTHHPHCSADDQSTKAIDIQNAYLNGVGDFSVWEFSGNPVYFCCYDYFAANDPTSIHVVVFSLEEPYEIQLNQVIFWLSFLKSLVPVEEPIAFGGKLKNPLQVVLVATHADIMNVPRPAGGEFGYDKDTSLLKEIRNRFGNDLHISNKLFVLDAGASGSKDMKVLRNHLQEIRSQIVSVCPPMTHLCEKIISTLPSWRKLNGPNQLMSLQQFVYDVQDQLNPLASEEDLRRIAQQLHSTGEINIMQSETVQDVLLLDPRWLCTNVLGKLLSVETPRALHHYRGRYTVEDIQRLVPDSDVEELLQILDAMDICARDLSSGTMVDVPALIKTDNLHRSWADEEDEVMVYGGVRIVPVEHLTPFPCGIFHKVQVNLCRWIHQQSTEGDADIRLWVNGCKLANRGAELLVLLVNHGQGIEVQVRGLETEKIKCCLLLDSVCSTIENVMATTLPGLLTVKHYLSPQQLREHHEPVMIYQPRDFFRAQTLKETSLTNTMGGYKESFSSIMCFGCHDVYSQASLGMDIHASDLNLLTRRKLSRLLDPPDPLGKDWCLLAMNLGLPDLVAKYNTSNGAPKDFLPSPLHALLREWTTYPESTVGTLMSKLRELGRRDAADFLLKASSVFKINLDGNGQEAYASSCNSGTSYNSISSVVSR
# Sequence of UniProt P57737 (P57737 whole entry, looked up): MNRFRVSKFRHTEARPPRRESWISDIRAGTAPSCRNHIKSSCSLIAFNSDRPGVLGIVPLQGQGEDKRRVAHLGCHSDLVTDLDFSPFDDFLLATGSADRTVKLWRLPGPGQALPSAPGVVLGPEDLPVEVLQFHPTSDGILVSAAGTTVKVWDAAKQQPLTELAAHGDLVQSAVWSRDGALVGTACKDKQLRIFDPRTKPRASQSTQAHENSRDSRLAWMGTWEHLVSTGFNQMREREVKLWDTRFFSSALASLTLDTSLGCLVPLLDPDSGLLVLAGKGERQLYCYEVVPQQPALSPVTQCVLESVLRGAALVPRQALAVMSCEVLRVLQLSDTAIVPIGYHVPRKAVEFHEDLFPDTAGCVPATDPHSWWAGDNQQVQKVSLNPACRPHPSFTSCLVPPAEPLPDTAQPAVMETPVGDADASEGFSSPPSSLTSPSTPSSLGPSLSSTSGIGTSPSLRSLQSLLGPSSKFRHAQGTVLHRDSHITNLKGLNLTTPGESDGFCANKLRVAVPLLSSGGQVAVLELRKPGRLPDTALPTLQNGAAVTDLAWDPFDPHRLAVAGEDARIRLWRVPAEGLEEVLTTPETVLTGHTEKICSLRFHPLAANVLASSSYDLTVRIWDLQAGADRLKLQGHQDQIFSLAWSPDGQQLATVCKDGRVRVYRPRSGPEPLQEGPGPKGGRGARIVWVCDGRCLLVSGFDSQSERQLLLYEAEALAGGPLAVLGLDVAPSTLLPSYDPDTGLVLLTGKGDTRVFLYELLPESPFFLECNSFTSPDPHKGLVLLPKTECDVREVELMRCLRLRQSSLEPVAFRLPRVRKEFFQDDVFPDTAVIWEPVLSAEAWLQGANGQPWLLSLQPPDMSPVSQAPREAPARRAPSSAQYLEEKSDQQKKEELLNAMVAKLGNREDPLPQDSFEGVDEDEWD
# Sequence of UniProt Q9BSY9 (Q9BSY9 whole entry, looked up): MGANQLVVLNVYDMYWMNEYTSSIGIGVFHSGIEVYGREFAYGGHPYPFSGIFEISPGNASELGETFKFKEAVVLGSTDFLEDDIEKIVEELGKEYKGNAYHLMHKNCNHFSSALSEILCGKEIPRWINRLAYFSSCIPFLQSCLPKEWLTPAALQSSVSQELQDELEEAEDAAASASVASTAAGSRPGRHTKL
# Sequence of UniProt Q5D0E6 (Q5D0E6 whole entry, looked up): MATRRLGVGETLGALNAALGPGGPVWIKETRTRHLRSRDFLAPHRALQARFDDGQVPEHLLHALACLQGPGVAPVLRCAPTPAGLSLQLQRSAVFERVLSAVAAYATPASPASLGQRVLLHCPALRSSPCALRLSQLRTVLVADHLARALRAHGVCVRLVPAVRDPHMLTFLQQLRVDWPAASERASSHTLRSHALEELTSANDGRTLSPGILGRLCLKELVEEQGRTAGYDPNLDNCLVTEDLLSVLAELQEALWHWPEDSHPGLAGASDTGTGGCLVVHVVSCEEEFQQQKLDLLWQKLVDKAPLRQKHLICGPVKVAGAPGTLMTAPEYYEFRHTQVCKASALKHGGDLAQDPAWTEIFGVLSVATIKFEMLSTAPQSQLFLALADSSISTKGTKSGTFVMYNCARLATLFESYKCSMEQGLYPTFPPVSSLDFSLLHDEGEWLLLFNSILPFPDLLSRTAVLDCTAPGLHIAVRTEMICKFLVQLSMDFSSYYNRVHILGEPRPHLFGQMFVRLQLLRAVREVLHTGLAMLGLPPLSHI
# Sequence of UniProt P30622 (P30622 whole entry, looked up): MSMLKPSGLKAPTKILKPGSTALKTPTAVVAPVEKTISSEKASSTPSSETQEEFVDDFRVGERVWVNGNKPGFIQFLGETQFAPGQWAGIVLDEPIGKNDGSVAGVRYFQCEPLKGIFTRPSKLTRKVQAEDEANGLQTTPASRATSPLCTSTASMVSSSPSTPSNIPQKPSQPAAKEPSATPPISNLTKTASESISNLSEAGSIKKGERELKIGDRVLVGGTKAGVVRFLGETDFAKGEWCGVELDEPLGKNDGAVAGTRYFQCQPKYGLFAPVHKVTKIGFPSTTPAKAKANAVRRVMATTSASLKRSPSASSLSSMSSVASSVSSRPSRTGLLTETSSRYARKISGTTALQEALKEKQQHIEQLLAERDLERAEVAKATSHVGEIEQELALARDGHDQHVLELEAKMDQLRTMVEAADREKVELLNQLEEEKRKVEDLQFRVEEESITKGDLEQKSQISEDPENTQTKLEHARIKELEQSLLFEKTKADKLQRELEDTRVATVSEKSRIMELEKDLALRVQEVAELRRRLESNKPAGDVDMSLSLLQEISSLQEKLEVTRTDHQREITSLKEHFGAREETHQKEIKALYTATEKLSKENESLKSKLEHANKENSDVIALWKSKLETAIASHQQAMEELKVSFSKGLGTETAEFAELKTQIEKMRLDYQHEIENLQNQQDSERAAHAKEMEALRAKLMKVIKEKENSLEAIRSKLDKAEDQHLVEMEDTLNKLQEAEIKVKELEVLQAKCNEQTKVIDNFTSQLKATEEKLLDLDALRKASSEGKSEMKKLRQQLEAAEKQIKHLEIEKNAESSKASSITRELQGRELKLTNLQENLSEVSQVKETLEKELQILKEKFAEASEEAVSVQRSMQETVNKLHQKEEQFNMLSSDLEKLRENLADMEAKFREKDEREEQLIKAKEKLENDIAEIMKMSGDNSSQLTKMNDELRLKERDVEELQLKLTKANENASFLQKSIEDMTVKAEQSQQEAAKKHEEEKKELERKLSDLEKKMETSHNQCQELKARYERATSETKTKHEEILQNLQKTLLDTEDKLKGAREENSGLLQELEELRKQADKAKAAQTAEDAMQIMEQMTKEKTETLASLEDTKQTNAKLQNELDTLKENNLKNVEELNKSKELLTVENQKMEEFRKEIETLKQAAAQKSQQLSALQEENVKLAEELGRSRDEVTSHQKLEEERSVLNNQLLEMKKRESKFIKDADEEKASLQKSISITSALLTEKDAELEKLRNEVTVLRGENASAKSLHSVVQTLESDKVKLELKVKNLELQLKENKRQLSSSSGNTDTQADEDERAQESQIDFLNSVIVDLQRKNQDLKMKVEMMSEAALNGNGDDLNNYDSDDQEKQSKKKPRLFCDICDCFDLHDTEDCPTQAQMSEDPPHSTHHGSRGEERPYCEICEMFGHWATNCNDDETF
# Sequence of UniProt O94760 (O94760 whole entry, looked up): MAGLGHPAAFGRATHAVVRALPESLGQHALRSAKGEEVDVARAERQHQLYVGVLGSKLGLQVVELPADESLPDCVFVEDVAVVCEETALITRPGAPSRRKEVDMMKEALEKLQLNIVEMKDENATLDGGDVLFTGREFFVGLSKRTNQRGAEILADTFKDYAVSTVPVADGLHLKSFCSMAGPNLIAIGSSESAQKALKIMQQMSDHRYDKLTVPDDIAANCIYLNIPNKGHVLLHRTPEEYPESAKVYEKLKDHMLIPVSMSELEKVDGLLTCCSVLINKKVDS
# Sequence of UniProt O14810 (O14810 whole entry, looked up): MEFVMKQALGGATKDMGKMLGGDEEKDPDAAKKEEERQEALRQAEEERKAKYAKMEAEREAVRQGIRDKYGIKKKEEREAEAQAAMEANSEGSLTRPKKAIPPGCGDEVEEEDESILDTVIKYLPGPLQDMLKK
Target,log2 fold change [1],log2 fold change [2],log2 fold change [3],log2 fold change [4],log2 fold change [5],log2 fold change [6],log2 fold change [7],log2 fold change [8],log2 fold change [9],log2 fold change [10]
DAPK1 isoform 3 (UniProt P53355),0.042 (inactive),0.022 (inactive),0.188 (inactive),0.042 (inactive),0.058 (inactive),-0.141 (inactive),-0.383 (inactive),,,
CLIP1 isoform 2 (UniProt P30622),0.066 (inactive),0.018 (inactive),-0.103 (inactive),-0.053 (inactive),0.135 (inactive),0 (inactive),0 (inactive),0.047 (inactive),0.031 (inactive),
DNA2 (UniProt P51530),,-0.046 (inactive),0.052 (inactive),-0.02 (inactive),0.013 (inactive),0.051 (inactive),-0.017 (inactive),-0.07 (inactive),,
DLGAP5 isoform 3 (UniProt Q15398),,,-0.176 (inactive),-0.098 (inactive),0.05 (inactive),,-0.505 (inactive),,0.031 (inactive),0.092 (inactive)
CPLX1 (UniProt O14810),-0.095 (inactive),,,-0.001 (inactive),,,,0.167 (inactive),,
CORO7 (UniProt P57737),,-0.004 (inactive),-0.139 (inactive),-0.084 (inactive),0 (inactive),0.016 (inactive),-0.335 (inactive),0.092 (inactive),,
CLUH (UniProt O75153),-0.014 (inactive),-0.057 (inactive),-0.012 (inactive),0.147 (inactive),0.004 (inactive),-0.007 (inactive),0.032 (inactive),-0.005 (inactive),-0.044 (inactive),
CIC (UniProt I3L1Q4),,,,,,,,,0.021 (inactive),0.065 (inactive)
DHX32 (UniProt Q7L7V1),,-0.03 (inactive),-0.013 (inactive),,-0.01 (inactive),0.012 (inactive),-0.077 (inactive),0.108 (inactive),,
DESI2 (UniProt Q9BSY9),,,-0.095 (inactive),,-0.078 (inactive),,0.316 (inactive),-0.095 (inactive),,
CLASP2 (UniProt O75122),0.003 (inactive),0.127 (inactive),-0.086 (inactive),,-0.031 (inactive),-0.001 (inactive),0.067 (inactive),0.052 (inactive),-0.199 (inactive),
CUX1 isoform 2 (UniProt Q13948),-0.168 (inactive),-0.073 (inactive),0.104 (inactive),0.014 (inactive),0.041 (inactive),-0.12 (inactive),-0.089 (inactive),0.057 (inactive),,
DDR1 isoform 5 (UniProt Q08345),,-0.712 (active),0.097 (inactive),-0.051 (inactive),-0.305 (inactive),,0.007 (inactive),,0.101 (inactive),-0.075 (inactive)
DNAJC24 (UniProt Q6P3W2),0.006 (inactive),0.074 (inactive),0.152 (inactive),-0.025 (inactive),-0.162 (inactive),0.042 (inactive),-0.134 (inactive),0.073 (inactive),,
CLPB isoform 2 (UniProt Q9H078),-0.034 (inactive),-0.03 (inactive),0.024 (inactive),-0.015 (inactive),-0.093 (inactive),-0.01 (inactive),0.039 (inactive),0.046 (inactive),-0.072 (inactive),
"CLIP1, A0A3B3ITA2",,-0.033 (inactive),-0.222 (inactive),,0.55 (inactive),-0.138 (inactive),0.269 (inactive),,,
CNK3/IPCEF1 isoform 2 (UniProt G9CGD6),,,-1.84 (active),0.129 (inactive),0.326 (inactive),,0.4 (inactive),0.105 (inactive),,
COL6A3 (UniProt P12111),,-0.023 (inactive),-0.04 (inactive),0.013 (inactive),-0.036 (inactive),0.032 (inactive),0.048 (inactive),,0.036 (inactive),-0.019 (inactive)
CLIP1 isoform 1 (UniProt P30622),0.006 (inactive),0.023 (inactive),-0.023 (inactive),0.004 (inactive),0.036 (inactive),0.011 (inactive),-0.01 (inactive),0.001 (inactive),-0.003 (inactive),
CNNM2 (UniProt Q9H8M5),0.006 (inactive),0.021 (inactive),-0.039 (inactive),0.041 (inactive),-0.064 (inactive),-0.026 (inactive),0.036 (inactive),-0.078 (inactive),,
DCTN1 isoform 4 (UniProt Q14203),-0.039 (inactive),-0.031 (inactive),0.054 (inactive),-0.032 (inactive),0.121 (inactive),-0.103 (inactive),-0.239 (inactive),0.173 (inactive),,
COL12A1 (UniProt Q99715),-0.117 (inactive),-0.031 (inactive),,0.086 (inactive),,0.88 (inactive),,-0.021 (inactive),,
CSNK1A1 isoform 3 (UniProt P48729),,,,-0.077 (inactive),,,,,,
DALRD3 (UniProt Q5D0E6),0.021 (inactive),,-0.131 (inactive),,-0.087 (inactive),,0.096 (inactive),0.139 (inactive),,
DBF4 (UniProt Q9UBU7),,-0.031 (inactive),-0.409 (active),0.004 (inactive),0.059 (inactive),-0.018 (inactive),0.035 (inactive),-0.009 (inactive),-0.028 (inactive),0 (inactive)
DNM2 isoform 4 (UniProt P50570),0.031 (inactive),0.014 (inactive),-0.16 (inactive),0.015 (inactive),-0.134 (inactive),0.066 (inactive),0.16 (inactive),-0.084 (inactive),,
DDAH1 (UniProt O94760),0.011 (inactive),0 (inactive),0.059 (inactive),0.186 (inactive),-0.039 (inactive),-0.058 (inactive),0.196 (inactive),-0.044 (inactive),,
CHFR (UniProt Q96EP1),-0.062 (inactive),-0.051 (inactive),,0.023 (inactive),,-0.012 (inactive),,-0.063 (inactive),,
